Out of some 340,000 compounds screened, about 2,100 (0.62%) were called active.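 How the source made its calls: active means first-screen hits whose inhibition reached a set limit at any dose in the follow-up dose series; inconclusive means inhibition above the set first-screen limit but never retested; inactive means the rest.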 A selection follows. Entries with a potency or affinity are not part of this list.
biological target: Rac GTPase-activating protein 1 (Homo sapiens) (UniProt Q9H0H5); assay: MgcRacGAP GTPase-activating activity inhibitors, confirmation, biochemical, ADP Hunter fluorescence, primary and confirmatory (AID 624330); conditions: MgcRacGAP-stimulated Rac1 GTP hydrolysis, at 30 µM, hits give high values, GST-tagged Rac1 F28L mutant substrate;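 further: fluorescence reports GDP produced by GAP-driven GTP hydrolysis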
Sequence (Q9H0H5 whole entry, looked up): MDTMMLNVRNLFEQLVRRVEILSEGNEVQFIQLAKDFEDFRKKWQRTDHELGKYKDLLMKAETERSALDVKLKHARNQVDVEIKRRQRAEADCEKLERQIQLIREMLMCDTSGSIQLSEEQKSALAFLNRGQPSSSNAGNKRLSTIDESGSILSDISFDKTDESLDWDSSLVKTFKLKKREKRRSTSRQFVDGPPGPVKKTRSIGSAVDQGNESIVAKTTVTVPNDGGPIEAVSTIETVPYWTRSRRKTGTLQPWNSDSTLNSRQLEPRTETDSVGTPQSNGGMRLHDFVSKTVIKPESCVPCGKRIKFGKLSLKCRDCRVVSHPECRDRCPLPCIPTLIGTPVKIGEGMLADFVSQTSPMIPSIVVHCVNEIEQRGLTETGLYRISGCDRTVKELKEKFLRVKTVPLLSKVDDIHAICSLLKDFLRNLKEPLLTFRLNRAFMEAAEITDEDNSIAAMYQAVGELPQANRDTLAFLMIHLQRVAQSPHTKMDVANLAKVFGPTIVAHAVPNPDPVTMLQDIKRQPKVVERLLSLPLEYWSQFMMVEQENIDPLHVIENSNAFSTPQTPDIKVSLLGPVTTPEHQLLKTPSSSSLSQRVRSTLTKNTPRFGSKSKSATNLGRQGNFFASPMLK

inhibition, inactive:
CC(=O)c1cccc(NC(=O)Nc2c(C)nn(C)c2C)c1 6.89%
Nc1nc(-c2ccccc2)c(-c2ccccc2)s1 10.3%
Cc1ccc(-c2nc(N)sc2-c2ccccc2)cc1C 8.82%
O=S(=O)(NCCCN1CCOCC1)c1ccc(Cl)s1 1.35%
C/C(=C\C(=O)c1cccnc1)Nc1ccc(C(=O)O)cc1 -0.69%
COc1ccc(NC(=O)c2ccc(C(=O)c3ccccc3)o2)cc1 1.49%
COc1ccc(N/C(C)=C/C(=O)c2ccccc2)cc1 10.4%
CC(=O)Nc1ccc(N/C(C)=C/C(=O)c2cccnc2)cc1 -2.43%
C/C(=C\C(=O)c1ccccc1)Nc1ccc(Cl)c(Br)c1 6.98%
O=C(Nc1ccccc1O)c1ccc(C(=O)c2ccccc2)o1 3.33%
CCN(CC(=O)NCc1ccc(Cl)cc1)C(=O)Cc1ccc(OC)cc1 5.69%
Cc1cc(C(=O)Nc2ccccc2[N+](=O)[O-])cs1 0.21%
CCOc1ccc(NC(=O)CN(C)C(=O)c2ccc(N3CCCCCC3)c([N+](=O)[O-])c2)cc1OCC 3.24%
CCN(CC)CCCNc1ncnc2ccccc12 8.44%
CN(C)CCNc1ccc(-c2nn(C)c(=O)c3ccccc23)cc1[N+](=O)[O-] 3.29%
CCOC(=O)c1cnc2ccc(Cl)cc2c1NCCN(C)C 14.5%
Cc1cc(NCCO)c2cc(O)ccc2n1 15%
CCOC(=O)c1ccc2ncc(C(=O)OCC)c(NCCN(C)C)c2c1 -0.66%
CCN(CC)CCCNC(=O)c1cc(-c2ccc(O)cc2)on1 25.9%
COC(=O)c1ccccc1NC(=O)c1sc(Cl)nc1C 6.47%
O=C1C=CC(=O)C(CNc2ccc(C(=O)OCc3ccccc3)cc2)=C1 19.7%
Fc1ccc(-c2nnc(N3CCOCC3)c3ccccc23)cc1F 10.8%
COC(=O)C(Cc1ccccc1)NC(=O)CNS(=O)(=O)c1ccc(Br)cc1 (centres undefined) -0.24%
CC[N+](CC)(CC)CCOc1ccc(/C=C/c2ccccc2)cc1 9.54%
CCOc1ccc2c(c1)C(=O)c1cc(OCC(=O)O)ccc1-2 13.8%
CCCCOc1cccc(C(=O)O)c1 4%
Cc1cc(OCCCCOc2ccc(S(N)(=O)=O)c(C)c2)ccc1S(N)(=O)=O 6.93%
O=C(c1ccc(Cl)c(S(=O)(=O)N2CCCCCC2)c1)N1CCCC(C(F)(F)F)C1 (centres undefined) 1.91%
COc1cccc(C(=O)NC2CCCc3ccccc32)c1 (centres undefined) 11.4%
Cn1c(O)c(/C=C2\C=Nc3ccccc32)sc1=Nc1ccc(C(=O)O)cc1 7.27%
Oc1nc(Nc2ccc(F)cc2)sc1/C=C1\C=Nc2ccccc21 10.4%
O=c1[nH]c(=S)[nH]c(O)c1/C=C1\C=Nc2ccccc21 -1.08%
CSc1nsc2nc(=O)c(/C=C3\C=Nc4ccccc43)c(N)n12 1.86%
CC(=O)c1ccc(-n2c(CCC(=O)O)ccc2-c2ccc(Br)cc2)cc1 11.4%
CCCN(CC(=O)Nc1cccc(Br)c1)CC(=O)Nc1ccc(F)c(F)c1F 8.26%
CCc1ccccc1S(=O)(=O)Cc1ccc(C(=O)NCc2cccs2)o1 1.89%
O=C(CN(CC1CCCO1)C(=O)Cn1nnc(-c2ccc(F)cc2)n1)NC1CCCCC1 (centres undefined) 3.03%
Cc1cccc(C(C)Nc2ccc([N+](=O)[O-])cn2)c1 (centres undefined) 1.95%
COC(=O)c1ccc(/C=C/C(=O)c2ccc(OC)cc2)cc1 4.33%
COc1ccc(/C=C/C(=O)c2ccc(O)cc2)cc1 4.28%
CCn1cc(C(=O)N2CCN(c3ccc(OC)cc3)CC2)c2cc(OC)c(OC)cc2c1=O 18.7%
CC(C)c1nnc(NC(=O)c2cccc(-n3cnnn3)c2)s1 10.5%
Cc1ccc(C2=NN=C(NC(=O)CSc3nnc4c5ccccc5n(C)c4n3)SC2)cc1 28.8%
Cc1cc(C)nc(SCC(=O)NC2=NN=C(c3ccc(Br)cc3)CS2)n1 27.2%
COc1ccc2nc(/C(C#N)=C\c3ccc(Oc4ccc([N+](=O)[O-])cn4)cc3)[nH]c2c1 5.92%
Cc1cccc(N2C(=O)Cc3ccccc3C2=O)c1 8.26%
Cc1ccc(C(c2nnnn2C2CCCC2)N2CCN(c3nc4ccccc4s3)CC2)cc1 (centres undefined) 4.8%
Cc1ccc(OCC(=O)N/N=C\c2cccn2C)c([N+](=O)[O-])c1 1.92%
COc1ccc2nc3cc(Cl)ccc3c(Nc3cc(C(C)C)c(O)cc3C)c2c1 7.74%
COc1ccc(N2CCN(Cc3nc4cc(Cl)ccc4c(=O)[nH]3)CC2)cc1 15.2%
CCOc1ccc(N2C(=O)CC(Cc3cc(C)cc(C)c3)C2=O)cc1 (centres undefined) 7.28%
Cc1ccc(N=C(N)N=C(N)N)cc1 16.3%
Cc1ccc(N=Nc2ccc(O)cc2)c(Br)c1 14.6%
CC(=O)C1C(c2cccc(F)c2)c2c(n[nH]c2C)CC1(C)O (centres undefined) 9.67%
CCC(=O)N1N=C(c2cccc(NS(C)(=O)=O)c2)CC1c1cccs1 (centres undefined) 11.9%
COc1cc(NCc2ccccc2)c2ncn(Cc3ccccc3)c2c1 6.64%
CCn1cc(C(=O)Nc2ccc(NC(=O)c3ccco3)cc2)c(=O)c2ccc(C)nc21 0.62%
Cc1cc(C(=O)CN2C(=O)NC3(CCCCC3)C2=O)c(C)n1Cc1ccc2c(c1)OCO2 0.78%
Cc1[nH]n(-c2cccc([N+](=O)[O-])c2)c(=O)c1-c1ccccc1 8.04%
Nc1c(-c2cccc(Cl)c2)cnn1-c1ccccc1 20.3%
O=c1c(N=Nc2ccccc2)c[nH]n1-c1ccccc1 -5.5%
Nc1c(-c2ccccc2)cnn1-c1cccc([N+](=O)[O-])c1 5.5%
COc1c[nH]n(-c2ccccc2)c(=O)c1=O 5.24%
S=c1[nH]cc(-c2ccccc2)n1-c1cccc(Cl)c1 6.88%
